# Laboratory results reported in PubChem BioAssay AID651791 (National Center for Advancing Translational Sciences (NCATS), 2012).
# Records with an inconclusive call do not appear. The source made the active and inactive calls. Calls follow the shape of the dose curve; as a rule, active = well fitted inhibition curve with a large enough effect; inconclusive = small, poorly fitted or top-dose-only effect; inactive = no such curve, though single readings can be large or run the other way.
# Test: InCell qHTS Assay for Inhibitors of the mTORC1 Signaling Pathway in MEF (Tsc2-/-, p53-/-) Cells: Hit Validation;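 also: phospho-S6 Ser235/236 signal normalized to propidium iodide cell count per well; nearly all actives have a fitted effect of over 75% in size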
# Details: phospho-rpS6 immunofluorescence, 24 h; activity change, negative = inhibition: at 38.3 µM (top of the series)
# Potency is read from the fitted curve at half-maximal effect.
Structure (SMILES),"activity change, negative = inhibition [%]",Potency
CCC(C)NC(=O)c1sc2nc(C)c(C(=O)Nc3ccc(C)cc3C)c(-c3ccc(Cl)cc3)c2c1N (configuration not stated),-100,
CCOC(=O)N1CCN(Cc2nc3cc(NC(=O)CC)ccc3n2C(C)C)CC1,-100,
CCOc1cc(CNCCSc2nnnn2C)cc(Cl)c1OCc1ccc(Cl)cc1,-100,
CCNS(=O)(=O)c1ccc(NC(=O)CSc2nc(-c3ccco3)cc(C(F)(F)F)n2)cc1,-13.9,
O=C(CN1C(=O)C(c2ccc(F)cc2)=NC12CCCCCC2)Nc1ccccc1Cl,-100,
Cc1ccc(-c2nnc(C3CCN(S(=O)(=O)c4ccc(C)c(C)c4)CC3)o2)cc1,-100,
COc1ccc(-c2nnc(SCC(=O)NCc3ccccc3)nc2-c2ccc(OC)c(OC)c2)cc1OC,-100,
Cc1ccc(NC(=O)CSc2nc(-c3ccco3)cc(C(F)(F)F)n2)cc1C,-100,
CCc1ccc(CNc2ncc(-c3cccc(OC)c3)n2C)cc1,-100,
Cc1c(C2=CCN(S(=O)(=O)c3ccc(Br)cc3)CC2)c2ccccc2n1CC(=O)N1CCCC1,-100,
CCN(CC)CCOC(=O)c1ccc(NC(=O)c2nn(-c3ccc(C)cc3)c(=O)c3c2c2ccccc2n3C)cc1,,3.29 µM (active)
O=S(=O)(c1ccccc1)n1nc(-c2ccc(Cl)cc2)nc1NCc1ccccc1,-5.06,
CC(C)CS(=O)(=O)c1oc(-c2ccc(F)cc2)nc1S(=O)(=O)c1ccccc1,,3.29 µM (active)
Nc1nnc(SCC(=O)Nc2cccc(F)c2)s1,-100,
Cc1cccc(-n2nnnc2S(C)(=O)=O)c1,,3.29 µM (active)
Cc1cccc(NC(=O)c2nc(S(C)(=O)=O)ncc2Cl)c1,,5.21 µM (active)
CCOc1ccc(N(CC(=O)Nc2ccccc2CC)S(=O)(=O)c2c(C)noc2C)cc1,-100,
Cc1cccc(Nc2ncc(NC(=O)c3cccc(F)c3)c(Nc3cccc(C)c3)n2)c1,-100,
CCOC(=O)Cn1c(=O)c2c(nc(N3CCOCC3)n2Cc2ccccc2)n(C)c1=O,,11.7 µM (active)

Structure (SMILES),"activity change, negative = inhibition [%]",Potency
CCC(=O)C1=C(c2ccc(F)cc2)N(C(=O)CC)n2cnnc2S1,-21.8,
CN(C)c1ccc(-c2nc3ccccn3c2Nc2ccc3c(c2)OCCO3)cc1,-100,
COc1ccc(CCN2C(=O)c3[nH]nc(-c4ccccc4O)c3C2c2ccc(OC)c(OC)c2)cc1 (configuration not stated),-100,
CC1=Nc2cc(C(=O)NC3CCCCC3)ccc2Sc2ccc(Cl)cc21,-100,
Cc1cccc(N2CCN(c3ncnc4c3nc3n4CCCCC3)CC2C)c1 (configuration not stated),,5.85 µM (active)
CCS(=O)(=O)c1ccccc1C(=O)N(Cc1cccnc1)c1nc2cc(C)c(C)cc2s1,-100,
COc1ccc(C2=NS(=O)(=O)N(C)C(C(=O)Nc3ccc(OC(F)(F)F)cc3)=C2)cc1,-100,
COc1cccc(C(=O)Nc2ccc(-c3cc(C(F)(F)F)nn3-c3ccccc3)cc2)c1,-100,
Cc1cc(C)c(NC(=O)Cn2c(=O)n(Cc3ccc(C(=O)NCc4ccc5c(c4)OCO5)cc3)c(=O)c3ccccc32)c(C)c1,,3.29 µM (active)
COc1ccc(NC(=O)CSc2nc3ccccc3nc2N2CCC(C)CC2)cc1,-100,
O=C(Cn1cc(SCc2ccccc2)c2ccccc21)N1CCCCCC1,-100,
COc1ccc(C(=O)c2sc(Nc3ccccc3)nc2N)cc1,-100,
CCOC(=O)c1c(NC(=O)c2cc(CC)on2)sc(C(C)=O)c1C,-100,
Cc1cccc(CS(=O)(=O)c2ncc(Cl)c(C(=O)NCc3ccccc3)n2)c1,,10.4 µM (active)
COc1ccc(OCc2nc3c4c(-c5ccccc5)c(-c5ccccc5)oc4ncn3n2)cc1,-100,
COc1ccc(N2CCN(C(=O)C3CCN(Cc4nc(-c5ccc(Cl)cc5)oc4C)CC3)CC2)cc1,-100,
COc1cc2nc(Nc3ccc(C)c(C)c3)nc(N)c2cc1OC,-100,
Cc1ccc(S(=O)(=O)c2nnn3c2nc(NCc2cccs2)c2sccc23)cc1,-100,
